Compounds with a hit are over-represented: about 6% of the library has one in this group of screens.
D1 agonist: agonists of human D1 dopamine receptor. HEK293 T-REx D1 cells, calcium flux, agonist mode. activation, % at 2 µM. 360,000 compounds, 1% hits. AID 504660; in the data active = activation above about 30%; also: 0% is about no effect
Target sequence (P21728 whole entry, looked up): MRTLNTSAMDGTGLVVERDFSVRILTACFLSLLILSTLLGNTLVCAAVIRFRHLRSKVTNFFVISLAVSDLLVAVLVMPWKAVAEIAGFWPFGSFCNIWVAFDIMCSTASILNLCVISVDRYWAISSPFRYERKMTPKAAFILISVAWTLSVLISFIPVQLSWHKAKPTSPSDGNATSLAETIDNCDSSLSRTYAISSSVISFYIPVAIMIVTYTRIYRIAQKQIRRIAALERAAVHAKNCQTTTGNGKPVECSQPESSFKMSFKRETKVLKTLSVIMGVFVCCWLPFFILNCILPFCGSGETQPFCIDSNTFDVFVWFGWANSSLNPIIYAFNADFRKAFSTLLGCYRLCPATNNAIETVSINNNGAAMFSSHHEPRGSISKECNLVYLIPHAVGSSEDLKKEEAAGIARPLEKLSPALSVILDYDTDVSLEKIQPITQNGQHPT
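Tetracycline-induced HEK293 TREx D1 cells, force-coupled to calcium signalling, were dye-loaded with a no-wash calcium kit. Compound was pin-added after a 10 s baseline. Fluorescence was read kinetically at 1 cycle/s for 180 s, with calcium rises flagged as agonism.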
D1 PAM: enhances dopamine response at the human D1 receptor; P21728; HEK293 TREx D1 cells, calcium flux, dopamine EC20 potentiation; potentiation, % at 10 µM; 360,000 compounds, 0.036% hits; AID 504651; in the data active = potentiation above about 30%; also: 0% is about no effect
DRD3 antagonist: antagonists of human D3 dopamine receptor; P35462; D3R cells, DiscoveRx beta-arrestin luminescence, antagonist mode; hits give low values; max response, negative = inhibition, %; 360,000 compounds, 2.5% hits; in the data active = max response below about -50%; inconclusive = no clear call, values can overlap the other calls; also: % is scaled to controls: 0 for no effect and ±100 for the full control effect
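Cells plated overnight at 1500 cells/well, then exposed to library compounds with dopamine controls for 90 minutes at 37 degrees C. DiscoveRx reagent added for 30–60 minutes at room temperature; luminescence read, quantitative HTS format.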
DRD3 agonist: D3 dopamine receptor (human) agonism | P35462 | D3R DiscoveRx beta-arrestin cells, luminescence, 90 min | max activation, % | AID 652048 | 410,000 compounds, 0.58% hits; in the data active = max activation above about 30%; also: 0% is about no effect
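Cells at 1500/well, incubated overnight, then treated with pinned compounds (dopamine as control) for 90 min at 37 degrees C. DiscoveRx reagent added for 30 - 60 minutes at room temperature; luminescence read.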
D1 antag: blocks dopamine activation of the human D1 receptor. P21728. 360,000 compounds, 3.2% hits. activity change, negative = inhibition, % at 10 µM. HEK293 TREx D1 cells, calcium flux, dopamine EC80; hits give low values; in the data active = activity change below about -30%; also: % is scaled to controls: 0 for no effect and ±100 for the full control effect
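Tetracycline-induced HEK293 T-REx cells with force-coupled D1 receptor were loaded with a no-wash calcium dye. Compound was added after a 10 s baseline and read kinetically for 180 s; EC80 dopamine was then added and calcium flux followed another 180 s.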
Starred values were filed as active, the others as inactive.

How did COC(=O)c1ccc(NC(=O)CC2C(=O)N(c3cccc(OC)c3)C(=O)N2Cc2cccc(OC)c2)cc1 (centres undefined) do in these assays?
D1 agonist: 1; D1 PAM: -1; DRD3 agonist: 2; D1 antag: 5

How did CCOC(=O)c1sc(=S)n(Cc2ccccc2)c1C do in these assays?
D1 agonist: 6; D1 PAM: 0; DRD3 antagonist: 5; DRD3 agonist: -4; D1 antag: -31*

How did Cc1ccnc(NS(=O)(=O)c2ccc(NC(=O)C3CC=CCC3C(=O)O)cc2)n1 (centres undefined) do in these assays?
D1 agonist: 2; D1 PAM: 1; DRD3 antagonist: -4; DRD3 agonist: -6; D1 antag: -89*

Results for Cc1ccc2occ(-c3cc(-c4ccc(F)cc4)nc4c3COc3ccc(F)cc3-4)c(=O)c2c1 ?
D1 agonist: -1; D1 PAM: -6; DRD3 agonist: 3; D1 antag: -8

What do the screens show for `COc1ccc(NC(=O)CCN2CCN(C/C=C/c3ccccc3)CC2)cc1`?
D1 agonist: 6; D1 PAM: -1; DRD3 antagonist: -12; DRD3 agonist: -9; D1 antag: 4

Results for COc1ccccc1CNCC(=O)Nc1cc(S(=O)(=O)N2CCCCCC2)ccc1Cl ?
D1 agonist: 17; D1 PAM: -6; DRD3 antagonist: -60*; DRD3 agonist: 3; D1 antag: -8

What do the screens show for `CCOc1c(Cl)cc(Cl)cc1CNCCSc1nnnn1C`?
D1 agonist: 4; D1 PAM: -3; DRD3 agonist: 1; D1 antag: 3

Results for CCCN1CCCc2ccccc21 ?
D1 agonist: 0; D1 PAM: 7; DRD3 antagonist: 24; DRD3 agonist: 10; D1 antag: -31*

What do the screens show for `COc1ccc(C(=O)NC2CC2)cc1OC1CCN(Cc2ccccc2O)CC1`?
D1 agonist: 2; D1 PAM: -23; DRD3 antagonist: -23; DRD3 agonist: -30; D1 antag: -38*

What do the screens show for `CC(=NNC(=S)Nc1cccc(C)c1)c1ccccn1`?
DRD3 antagonist: -20; DRD3 agonist: -5

What do the screens show for `COc1ccc(CNC(=O)CSc2ncc3c(n2)-c2cc(Cl)ccc2N(Cc2ccccc2)S3(=O)=O)cc1`?
D1 agonist: 6; D1 PAM: -8; DRD3 agonist: 7; D1 antag: -43*

Results for CC(=O)NN=C1CCC(c2ccccc2)CC1 (centres undefined) ?
D1 agonist: 1; D1 PAM: -9; DRD3 antagonist: 3; DRD3 agonist: 2; D1 antag: -3

Results for Cn1cc(C(=O)c2ccccc2)cc1-c1nc2ccccc2n1C ?
D1 agonist: 5; D1 PAM: 1; DRD3 antagonist: 24; DRD3 agonist: 1; D1 antag: -31*

How did Cc1cccc(N(C)C(=O)Cc2c(C(=O)O)[nH]c3ccccc23)c1 do in these assays?
D1 agonist: 1; D1 PAM: 2; DRD3 agonist: 7; D1 antag: 6

Results for COC(=O)C1=NN(C(=O)c2cccc(Br)c2)C(O)(c2ccc(Cl)cc2)C1 (centres undefined) ?
D1 agonist: 106*; D1 PAM: 1; DRD3 antagonist: 23; DRD3 agonist: 2; D1 antag: -9

What do the screens show for `CCN(CC)CCNc1oc(-c2ccccc2)nc1S(=O)(=O)c1ccccc1`?
DRD3 antagonist: -76*; DRD3 agonist: -9

Results for O=[N+]([O-])c1ccc(O)c(-c2cc(C(F)(F)F)nc(-c3ccccc3)n2)c1 ?
D1 agonist: 36*; D1 PAM: -6; DRD3 antagonist: 7; DRD3 agonist: 8; D1 antag: -48*

Results for CCn1nc(C)c(CNC(=O)c2ccc(OC3CCN(Cc4ccccn4)CC3)cc2)c1C ?
D1 agonist: 5; D1 PAM: -6; DRD3 antagonist: 23; DRD3 agonist: 19; D1 antag: -34*

What do the screens show for `COc1ccc(-c2[nH]ncc2/C=N\NS(=O)(=O)c2ccc(Cl)cc2)cc1`?
D1 agonist: 3; D1 PAM: -5; DRD3 antagonist: 1; DRD3 agonist: 0; D1 antag: -42*

How did COc1ccc(-c2noc(-c3ccc(NCc4ccco4)c([N+](=O)[O-])c3)n2)cc1OC do in these assays?
D1 agonist: -1; D1 PAM: 1; DRD3 agonist: 12; D1 antag: -41*

Results for CSc1nn(Cc2ccc(F)cc2)c(N)c1S(=O)(=O)c1ccc(Cl)cc1 ?
D1 agonist: 6; D1 PAM: -4; DRD3 agonist: 9; D1 antag: -14

What do the screens show for `Nc1nc(Nc2ccccc2F)sc1C(=O)c1ccccc1`?
D1 agonist: 34*; D1 PAM: 6; DRD3 antagonist: -7; DRD3 agonist: 0; D1 antag: 7

Results for O=C(CC1NCCNC1=O)Nc1ccc(F)c(Cl)c1 (centres undefined) ?
D1 agonist: -1; D1 PAM: -4; DRD3 agonist: -6; D1 antag: -13

Results for COc1cccc(N2CCN(Cc3cccnc3)CC2)c1 ?
D1 agonist: 1; D1 PAM: -5; DRD3 antagonist: inconclusive; DRD3 agonist: -12; D1 antag: -8

Results for O=C(c1ccc([N+](=O)[O-])cc1)N1c2ncnn2C2(CCCCC2)[C@@H]2CCCC[C@@H]21 ?
D1 agonist: 1; D1 PAM: 0; DRD3 agonist: -11; D1 antag: -5

What do the screens show for `CCN(CC)S(=O)(=O)c1cc(NC(=O)c2ccc(Br)s2)ccc1C`?
D1 agonist: 27; D1 PAM: -3; DRD3 antagonist: -4; DRD3 agonist: -2; D1 antag: -33*

What do the screens show for `CCn1cc(C(=O)N(C)c2cc(C)ccc2C)c2cc(OC)c(OC)cc2c1=O`?
D1 agonist: 2; D1 PAM: 3; DRD3 agonist: 2; D1 antag: -34*

Results for COc1ccc(S(=O)(=O)N2CCN(Cc3cc(OC)c(O)c(OC)c3)CC2)cc1 ?
D1 agonist: 1; D1 PAM: -2; DRD3 antagonist: 7; DRD3 agonist: 5; D1 antag: 11
